Drawing on PubChem BioAssay (EPA / NIEHS), this text covers outcome and AC50 for six compounds.

Read-out in assay [1]: Urokinase-type plasminogen activator receptor (uPAR), PLAUR (gene 5329)
As to the kind of experiment: BSK_CASM3C_uPAR: BioMAP Diversity Plus: CASM3C Assay for Urokinase-type plasminogen activator receptor (uPAR) Biomarker Activity (AID 2283054).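 Further: cell-surface uPAR protein level quantified by ELISA.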 Particulars: primary human coronary artery smooth muscle cells; actives raise or lower the signal.

Read-out in assay [2]: Vascular cell adhesion molecule 1 (VCAM1), VCAM1 (gene 7412)
Kind of assay: BSK_CASM3C_VCAM1: BioMAP Diversity Plus: CASM3C Assay for Vascular cell adhesion molecule 1 (VCAM1) Biomarker Activity (AID 2283055).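 Further: VCAM-1 protein level quantified by ELISA on the cells.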 Particulars: primary human coronary artery smooth muscle cells; actives raise or lower the signal.

Read-out in assay [3]: Collagen III, COL3A1 (gene 1281)
As to the kind of experiment: BSK_hDFCGF_CollagenIII: BioMAP Diversity Plus: hDFCGF Assay for Collagen III Biomarker Activity (AID 2283056). Particulars: primary human foreskin fibroblasts; actives raise or lower the signal. In outline: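 ELISA readout of Collagen III in human dermal (foreskin) fibroblasts, taken 24 h post-treatment. Gain or loss relative to DMSO vehicle fitted in both directions.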

Read-out in assay [4]: Epidermal growth factor receptor (EGFR), EGFR (gene 1956)
As to the kind of experiment: BSK_hDFCGF_EGFR: BioMAP Diversity Plus: hDFCGF Assay for Epidermal growth factor receptor (EGFR) Biomarker Activity (AID 2283057). Particulars: primary human foreskin fibroblasts; actives raise or lower the signal. In outline:
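ELISA readout of EGFR on human dermal fibroblasts (primary foreskin cells), 24 h post-dosing; bidirectional curve fit vs DMSO baseline, gain or loss of signal scored.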

The nature of assay [5]: BSK_hDFCGF_Proliferation: Cell Proliferation Assessment in the BioMAP Diversity Plus: hDFCGF Assay (AID 2283059).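 Further: curves fitted for both rise and fall of signal versus DMSO baseline.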 Particulars: primary human foreskin fibroblasts. The method, boiled down:
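This proliferation readout used SRB total-protein staining of human foreskin fibroblasts […], normalized to DMSO with bidirectional curve fitting.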

Read-out in assay [6]: Macrophage colony-stimulating factor (MCSF), CSF1 (gene 1435)
As to the kind of experiment: BSK_hDFCGF_MCSF: BioMAP Diversity Plus: hDFCGF Assay for Macrophage colony-stimulating factor (MCSF) Biomarker Activity (AID 2283060). Particulars: primary human foreskin fibroblasts; actives raise or lower the signal. In outline:
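M-CSF levels read by ELISA at 24 h post-dosing in human skin fibroblasts. Parallel cultures stained with SRB assessed cytotoxicity at the same time point; response fitted in both directions against the DMSO baseline.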

The nature of assay [7]: BSK_hDFCGF_SRB: Viability Assessment in the BioMAP Diversity Plus: hDFCGF Assay (AID 2283061).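 Further: cells exposed to compound for 24 h before the read.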 Particulars: primary human foreskin fibroblasts. In outline:
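Viability was read as total protein: after 10% TCA fixation, wells were stained with 0.1% sulforhodamine B and read at 560 nm. Primary human foreskin fibroblasts were dosed for 24 h, with bidirectional fitting versus DMSO.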

Read-out in assay [8]: TIMP metallopeptidase inhibitor 1 (TIMP1), TIMP1 (gene 7076)
Kind of assay: BSK_hDFCGF_TIMP1: BioMAP Diversity Plus: hDFCGF Assay for TIMP metallopeptidase inhibitor 1 (TIMP1) Biomarker Activity (AID 2283062). Particulars: primary human foreskin fibroblasts; actives raise or lower the signal. The method, boiled down: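 TIMP-1 measured by ELISA 24 h after chemical dosing of primary human skin fibroblasts, with gain or loss fitted relative to DMSO. Parallel SRB staining (560 nm) monitored overt cytotoxicity.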

Read-out in assay [9]: Monokine induced gamma interferon (MIG), CXCL9 (gene 4283)
As to the kind of experiment: BSK_hDFCGF_MIG: BioMAP Diversity Plus: hDFCGF Assay for Monokine induced gamma interferon (MIG) Biomarker Activity (AID 2283063). Particulars: primary human foreskin fibroblasts; actives raise or lower the signal. In outline: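 Human primary foreskin fibroblasts in the hDFCGF system, exposed to test chemical for 24 h; MIG measured by ELISA. Bidirectional curve fitting against DMSO negative control as activity baseline.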

Read-out in assay [10]: Matrix Metallopeptidase 1 (MMP1), MMP1 (gene 4312)
Kind of assay: BSK_hDFCGF_MMP1: BioMAP Diversity Plus: hDFCGF Assay for Matrix Metallopeptidase 1 (MMP1) Biomarker Activity (AID 2283064). Particulars: primary human foreskin fibroblasts; actives raise or lower the signal. The method, boiled down: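 Human foreskin fibroblasts exposed to chemical for 24 h; MMP1 detected by ELISA, with DMSO as baseline for bidirectional fitting.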

Read-out in assay [11]: Vascular cell adhesion molecule 1 (VCAM1), VCAM1 (gene 7412)
Kind of assay: BSK_hDFCGF_VCAM1: BioMAP Diversity Plus: hDFCGF Assay for Vascular cell adhesion molecule 1 (VCAM1) Biomarker Activity (AID 2283065).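 On AC50: VCAM-1 protein level quantified by ELISA after 24 h chemical exposure.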 Particulars: primary human foreskin fibroblasts; actives raise or lower the signal. The method, boiled down:
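ELISA readout of VCAM-1 on human dermal fibroblast primary cultures, 24 h after chemical exposure. Gain or loss of signal fitted in both directions against DMSO baseline.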

Read-out in assay [12]: Plasminogen activator inhibitor-1 (PAI1), SERPINE1 (gene 5054)
As to the kind of experiment: BSK_hDFCGF_PAI1: BioMAP Diversity Plus: hDFCGF Assay for Plasminogen activator inhibitor-1 (PAI1) Biomarker Activity (AID 2283066). Particulars: primary human foreskin fibroblasts; actives raise or lower the signal. In outline: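 ELISA readout of PAI-1 from primary human skin fibroblast cultures, 24 h after compound addition. Gain or loss of signal was fitted bidirectionally against DMSO baseline.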

Read-out in assay [13]: Intercellular Adhesion Molecule 1 (ICAM1), ICAM1 (gene 3383)
Kind of assay: BSK_KF3CT_ICAM1: BioMAP Diversity Plus: KF3CT Assay for Intercellular Adhesion Molecule 1 (ICAM1) Biomarker Activity (AID 2283067). Particulars: primary human keratinocytes with fibroblasts; actives raise or lower the signal. The method, boiled down:
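Cell-surface ICAM-1 was measured by ELISA 24 h after dosing primary human skin keratinocytes co-cultured with fibroblasts. Parallel SRB staining tracked overt cytotoxicity. Gain or loss of signal was fitted relative to DMSO.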

Read-out in assay [14]: Interferon-gamma inducible Protein 10 (IP10), CXCL10 (gene 3627)
Kind of assay: BSK_KF3CT_IP10: BioMAP Diversity Plus: KF3CT Assay for Interferon-gamma inducible Protein 10 (IP10) Biomarker Activity (AID 2283068). Particulars: primary human keratinocytes with fibroblasts; actives raise or lower the signal. The method, boiled down:
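Signal is secreted/surface IP-10 by ELISA in a human primary skin co-culture of keratinocytes and foreskin fibroblasts, taken 24 h post-dosing; DMSO served as negative control.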

Assay [15] is described as follows: BSK_KF3CT_SRB: Viability Assessment in the BioMAP Diversity Plus: KF3CT Assay (AID 2283069). Particulars: primary human keratinocytes with fibroblasts. The method, boiled down: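 Overt cytotoxicity is assessed as total protein by sulforhodamine B staining in parallel human skin co-cultures at 24 h after dosing. DMSO serves as negative control and baseline.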
Read-out in assay [16]: Interleukin-1 alpha (IL1a), IL1A (gene 3552)
Kind of assay: BSK_KF3CT_IL1a: BioMAP Diversity Plus: KF3CT Assay for Interleukin-1 alpha (IL1a) Biomarker Activity (AID 2283070). Particulars: primary human keratinocytes with fibroblasts; actives raise or lower the signal. In outline: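 Readout is IL-1a level by ELISA, compared bidirectionally with DMSO as baseline. Cells: human keratinocytes co-cultured with foreskin fibroblasts, harvested 24 h post-dose.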

Read-out in assay [17]: TIMP metallopeptidase inhibitor 2 (TIMP2), TIMP2 (gene 7077)
As to the kind of experiment: BSK_KF3CT_TIMP2: BioMAP Diversity Plus: KF3CT Assay for TIMP metallopeptidase inhibitor 2 (TIMP2) Biomarker Activity (AID 2283071). Particulars: primary human keratinocytes with fibroblasts; actives raise or lower the signal. The method, boiled down: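 ELISA readout of TIMP-2 in keratinocyte plus foreskin fibroblast co-cultures (human skin primary cells), 24 h post-dose. Gain or loss of signal fitted relative to DMSO.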

Read-out in assay [18]: Transforming growth factor beta 1 (TGFb1), TGFB1 (gene 7040)
Kind of assay: BSK_KF3CT_TGFb1: BioMAP Diversity Plus: KF3CT Assay for Transforming growth factor beta 1 (TGFb1) Biomarker Activity (AID 2283072). Particulars: primary human keratinocytes with fibroblasts; actives raise or lower the signal. The method, boiled down: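 Read-out: ELISA for TGF-b1 in keratinocyte/foreskin fibroblast human skin co-culture, 24 h after dosing; bidirectional curve fit vs DMSO baseline; gain or loss of signal scored.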

Read-out in assay [19]: C-C motif chemokine 2 (Homo sapiens) (UniProt P13500)
Kind of assay: BSK_KF3CT_MCP1: BioMAP Diversity Plus: KF3CT Assay for Monocyte Chemoattractant Protein 1 (MCP1/CCL2) Biomarker Activity (AID 2283073). Particulars: primary human keratinocytes with fibroblasts; actives raise or lower the signal. In outline:
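ELISA read-out of MCP-1, 24 h post-dose, in primary human skin keratinocytes co-cultured with fibroblasts. Parallel SRB staining monitors cytotoxicity; changes fitted both directions relative to DMSO.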

Read-out in assay [20]: Interleukin-8 (IL8), CXCL8 (gene 3576)
Kind of assay: BSK_hDFCGF_IL8: BioMAP Diversity Plus: hDFCGF Assay for Interleukin-8 (IL8) Biomarker Activity (AID 2283058). Particulars: primary human foreskin fibroblasts; actives raise or lower the signal. The method, boiled down:
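IL-8 levels read by ELISA at 24 hours after dosing human skin fibroblast cultures. Parallel SRB staining assessed overt cytotoxicity, and gain or loss of signal was fitted against DMSO control.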

Active and inactive are the calls of the source. How the source made its calls: active means hit-call score of the fitted dose curve at least 0.9, where 1 is the maximum; inactive means score below 0.9.

For `ClCC(Cl)CCl`, the outcome in assay [1], in assay [2], in assay [3], in assay [4], in [5] and in [6] was inactive. In addition, the outcome in assay [7], in assay [8], in [9], in assay [10], in assay [11] and in assay [12] was inactive. The result in assay [13], in assay [14], in [15], in [16], in assay [17] and in assay [18] was inactive. In addition, the result in [19] was inactive.
Turning to `CCNc1nc(NC(C)(C)C)nc(SC)n1`, the outcome in assay [1], in [2], in assay [3], in [4], in [5] and in assay [6] was inactive. The outcome in assay [7], in assay [8], in assay [9], in assay [10], in assay [11] and in assay [12] was inactive. The outcome in assay [13], in assay [14], in [15], in [18] and in assay [19] was inactive. The AC50 in assay [16] and in assay [17] was 20 µM (active) in each case.
For the compound `COC(=O)c1sccc1S(=O)(=O)NC(=O)Nc1nc(C)nc(OC)n1`, the outcome in assay [1], in assay [2], in [3], in assay [4], in assay [5] and in assay [6] was inactive. Also, the result in [8], in [9], in assay [10], in [11], in assay [12] and in [13] was inactive. Besides, the outcome in assay [14], in assay [15], in assay [16], in [17], in [18] and in assay [19] was inactive.
Turning to `CCOC(=O)/C=C(C)/C=C/C[C@@H](C)CCCC(C)C`, the AC50 is 30.9 µM (active) in [1]; 20 µM (active) in assay [2]; 8.64 µM (active) in [3]; 9.55 µM (active) in assay [5]; 20 µM (active) in assay [6]; 25.1 µM (active) in assay [7]. Also, the half-maximal activity concentration (AC50) in assay [8] was 26.6 µM (active); in assay [9], 33.2 µM (active); in assay [10] it was 32.4 µM (active); in assay [11], 20.7 µM (active); in assay [13], 34.5 µM (active); in assay [14], 33.4 µM (active). Besides, the AC50 in [15] is 33.8 µM (active); in assay [16], 26.3 µM (active); in assay [17] it was 27 µM (active); in assay [18], 13.5 µM (active); in [19], 7.27 µM (active). The result in assay [4] was inactive.
Take `Nc1ncc([N+](=O)[O-])s1`: the outcome in assay [1], in assay [2], in assay [3], in assay [4], in [5] and in assay [6] was inactive. For the same compound, the outcome in [8], in assay [9], in assay [10], in [11], in [12] and in assay [13] was inactive. Also, the result in [14], in assay [15], in assay [16], in [17], in [18] and in [19] was inactive.
As for `CC(=O)[O][Hg][c]1ccccc1`, the half-maximal activity concentration (AC50) in assay [1] was 0.487 µM (active); in assay [2], 0.836 µM (active); in assay [20] it was 0.148 µM (active); in assay [5], 0.148 µM (active); in assay [6], 0.447 µM (active); in assay [7] it was 0.464 µM (active). In addition, the AC50 was 0.148 µM (active) in [8]; 0.208 µM (active) in assay [9]; 0.148 µM (active) in [10]; 0.511 µM (active) in assay [11]; 0.183 µM (active) in assay [12]; 0.467 µM (active) in assay [13]. The half-maximal activity concentration (AC50) in assay [14] is 0.148 µM (active); in assay [15] it was 0.617 µM (active); in assay [16] it was 0.707 µM (active); in [17], 0.148 µM (active); in assay [18] it was 0.146 µM (active). The outcome in assay [4] was inactive.
